USP2a block – inhibitors of human ubiquitin-specific protease USP2a; O75604; USP2 core, Ub-CHOP2 coupled fluorogenic reporter, 485/531; Potency, µM (titrated, usually from 38.3 µM), hits mostly inhibitors; 0.01% of 330,000 active; AID 463254
Target sequence (O75604 whole entry, looked up): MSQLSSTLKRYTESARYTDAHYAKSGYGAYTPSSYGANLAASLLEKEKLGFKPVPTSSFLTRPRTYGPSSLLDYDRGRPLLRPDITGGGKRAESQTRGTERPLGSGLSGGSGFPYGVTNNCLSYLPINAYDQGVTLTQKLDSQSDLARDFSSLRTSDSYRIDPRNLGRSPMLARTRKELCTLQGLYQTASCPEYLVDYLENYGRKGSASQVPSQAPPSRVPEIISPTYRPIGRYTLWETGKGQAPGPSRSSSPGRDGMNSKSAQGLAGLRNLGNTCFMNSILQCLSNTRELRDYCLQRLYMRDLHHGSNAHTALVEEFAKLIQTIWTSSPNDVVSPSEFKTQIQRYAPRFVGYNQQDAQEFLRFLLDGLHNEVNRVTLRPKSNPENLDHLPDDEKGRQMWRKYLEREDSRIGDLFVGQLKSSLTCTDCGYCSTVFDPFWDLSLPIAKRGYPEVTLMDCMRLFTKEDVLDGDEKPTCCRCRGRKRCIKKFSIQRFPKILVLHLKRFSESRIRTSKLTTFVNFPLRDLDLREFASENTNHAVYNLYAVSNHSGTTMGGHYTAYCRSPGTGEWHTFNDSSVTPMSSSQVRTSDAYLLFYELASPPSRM
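Deubiquitinase activity read as fluorescence (485/531 nm) after Ub-CHOP2 cleavage activates the enterokinase reporter on its substrate; USP2 core 10nM, Ub-CHOP2 and substrate 25nM each, 30min compound preincubation then 60min RT; data normalized to NEM, curves fitted.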
Tb PFK inh-1 – T. brucei PFK enzyme inhibition; T. brucei PFK, ADP-Glo luminescence; O15648; Potency, µM (series often up to 57.5 µM), usual class: inhibitors; 0.17% of 330,000 active; further: nearly all actives have a fitted effect of over 60% in size
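Activity is normalized to no-enzyme wells (full inhibition) and 1.25 nM enzyme wells (no inhibition). Reaction: 0.5 mM F6P, 0.1 mM ATP, 45 min RT, ADP-Glo luminescence; concentration-response curves fitted and classed by quality.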
p53 reactivation – restores transcriptional activity of mutant p53; H1299 p53-A138V BP100-luciferase reporter, luminescence, 24 h; Potency, µM (highest dose often 92.2 µM), usual class: activators; 0.063% of 320,000 active; further: nearly all actives have a fitted effect of over 45% in size
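p53-null H1299 cells stably carrying temperature-sensitive p53-A138V and a BP100-luciferase reporter were pinned with compounds (4-point, 1:5 series) and held 24 hrs at 37 deg C. Luminescence was read 10 min after detection reagent.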
GLS inhibitor – inhibitors of human glutaminase (GLS); O94925; GLS enzymatic activity, qHTS titration; Potency, µM (series often up to 45.5 µM), most hits filed as inhibitors; 0.21% of 410,000 active; AID 624170
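Two-point fluorescence kinetic (t0, 30 min RT) for hKGA; glutamate detected via glutamate oxidase–HRP–Amplex Red. Substrate: 1 mM L-glutamine solution; buffer 45 mM KH2PO4, pH 8.2.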
Tb PFK KinaseGlo – orthogonal confirmation of T. brucei phosphofructokinase inhibitors | shares compounds with Tb PFK inh-1 | Tb PFK enzyme, ATP depletion, Kinase-Glo Plus luminescence | Potency, µM (doses to about 57.5 µM) | 47% of 1,100 active | AID 504636; calls by dose curve; further: nearly all actives have a fitted effect of over 60% in size
Tb PFK inh-2 – T. brucei PFK enzyme inhibition, hit validation; shares compounds with Tb PFK inh-1; Potency, µM (series often up to 57.5 µM), usual class: inhibitors; purified T. brucei PFK, ADP-Glo luminescence, 45 min; AID 504637; 41% of 1,100 active; further: nearly all actives have a fitted effect of over 60% in size
Hits are given with their value; n = inactive; u = inconclusive; x = no result shown. Sampled rows, rich in hits. Any-hit rate of the full collection: about 0.39%. Unless noted, the call rests on the fitted dose curve; in most records, active means well fitted curve in the direction sought with a large enough effect; inconclusive means small, poorly fitted or top-dose-only effect, or another doubt; inactive means no such curve, though single readings can be large; an effect the other way counts as inactive or inconclusive.

SMILES	USP2a block	Tb PFK inh-1	p53 reactivation	GLS inhibitor	Tb PFK KinaseGlo	Tb PFK inh-2
O=[N+]([O-])c1ccc(CNc2cccc(F)c2)s1	n	13.5µM	u	n	5.36µM	13.5µM
COc1ccc(S(=O)(=O)N(C)C[C@H]2OCCCC[C@H](C)Oc3ccc(N(C)C)cc3C(=O)N([C@H](C)CO)C[C@@H]2C)cc1	x	x	x	n	x	x
CC(=O)Nc1ccc(S(=O)(=O)NC(CSc2ccc(C(=O)O)cc2[N+](=O)[O-])C(=O)O)cc1 (stereo not given)	n	u	n	n	n	u
COCCCNC(=O)c1cc(=O)n(Cc2ccc(Cl)cc2)c2ccccc12	n	11µM	n	n	24µM	u
Cc1ccc(-c2nc(CN3C(=O)CN=C(c4ccccc4)c4ccccc43)c(C)o2)cc1	x	x	x	n	x	x
COc1cc(C)c(NC(=O)C(=S)NCCc2ccccc2)cc1C	n	u	n	n	24µM	u
Cc1nc2ccccc2c(=O)n1-c1ccc(F)cc1	n	n	n	n	x	x
Cc1cccc(C)c1-n1nnnc1C(C1CC1)N1CCC2(CC1)C(=O)NCN2c1ccccc1 (stereo not given)	x	x	x	n	x	x
Cc1ccc(N(C)C(=O)Oc2cccc3cccnc23)cc1	n	n	n	n	x	x
CCOC(=O)N(C)OC(=O)Nc1ccc(Cl)c(Cl)c1	n	1.51µM	n	u	23.9µM	u
COc1ccc(N=C(C)c2c(O)[nH]c(=O)[nH]c2=O)cc1	n	n	x	n	x	x
Cc1cc(C)cc(-n2c(/C=C/c3cccc(F)c3)nc3ccccc3c2=O)c1	x	x	x	n	x	x
O=C(COc1ccc([N+](=O)[O-])cc1)Nc1ccncc1	n	u	n	n	u	u
COC12CCC3(CC1C(C)(O)C(C)(C)C)[C@H]1Cc4ccc(O)c5c4[C@@]3(CCN1CC1CC1)C2O5 (stereo not given in full)	n	n	n	n	x	x
O=C1NC(=O)C(C2CCCCCC2)C(=O)N1	x	x	x	n	x	x
O=C(NC(=S)N1CC1)c1ccccc1	x	x	x	n	x	x
O=C1N=c2ccccc2=C1c1sc(Nc2ccc(O)cc2)nc1O	u	u	u	n	n	n
CCOc1ccc(NC(=O)Cn2sc3nc(C)cc(C)c3c2=O)cc1	n	u	n	u	u	8.49µM
O=C(OCc1ccco1)c1ccc(S(=O)(=O)N2CCCCC2)cc1	n	24µM	u	n	u	u
Clc1cccc(N2Cc3cc(-c4ccccc4)ccc3-n3nncc3C2)c1	x	x	x	n	x	x
Cc1ccc(C(=O)N2CC2C)cc1 (stereo not given)	x	x	x	n	x	x
O=c1c2cc(F)ccc2sn1-c1ccccc1	n	6.7µM	n	7.1µM	u	u
Cc1cccc(N2CCN(C(=S)c3ccc([N+](=O)[O-])cc3)CC2)c1	n	u	n	n	24µM	u
COC(=O)NCc1ccc(Cl)c(Cl)c1	n	21µM	n	n	11µM	30µM
CCOc1ccccc1NC(=O)c1cccn(Cc2ccccc2C)c1=O	x	x	x	n	x	x
SMILES	USP2a block	Tb PFK inh-1	p53 reactivation	GLS inhibitor	Tb PFK KinaseGlo	Tb PFK inh-2
C/C(O)=C(\C#N)C(=O)Nc1cc(Br)ccc1Br	n	n	n	n	x	x
Cc1nc(SCc2ccc(O)c([N+](=O)[O-])c2)c([N+](=O)[O-])[nH]1	n	u	n	n	n	n
CN(C)C=Nc1ccc(Cl)c(Cl)c1	n	27µM	n	n	n	n
CC(C)CNC(=O)c1cccc(NC(=O)c2ccc(Cl)c([N+](=O)[O-])c2)c1	n	23.9µM	n	n	10.7µM	21.3µM
N#Cc1cccc(NC(=O)CSc2nc3c(cc2C#N)N2CCC3CC2)c1	x	x	x	n	x	x
COc1cc(/C=N/NC(=O)Cn2c([N+](=O)[O-])cnc2C)ccc1OC(=O)N(C)C	n	n	n	n	x	x
Clc1nssc1=Nc1nncs1	n	4.3µM	n	u	12µM	9.5µM
Cc1oc2cc3oc(=O)c(CCC(=O)N4CCCCC4)c(C)c3cc2c1C	x	x	x	n	x	x
O=c1c2ccccc2sn1-c1ccccc1	n	4.8µM	n	4.5µM	u	7.6µM
CSc1nc(=S)c2[nH]c(=S)[nH]c2[nH]1	n	u	n	n	5.36µM	19µM
Cc1ccc(Cl)cc1NC(=O)C[n+]1ccc(Cc2ccc([N+](=O)[O-])cc2)cc1	n	u	n	n	u	u
N#C/C(=C\c1ccc(O)cc1)C(=O)O	x	x	x	n	x	x
O=C(COC(=O)Cc1ccccc1)Nc1ncc(Cl)cc1Cl	n	n	n	n	x	x
C[N+]1(C)C2CC[C@H]1CC(OC(=O)[C@@H](CO)c1ccccc1)C2 (stereo not given in full)	x	x	x	n	x	x
Clc1ccc(COn2ccnc2)cc1Cl	n	u	n	n	x	x
CN(C)C1(c2nnnn2CCOC(=O)Nc2ccc(Cl)cc2)CCCCC1	n	n	n	n	x	x
Clc1ccc(CN2C3=NCCCN3c3ccccc32)cc1Cl	n	13.5µM	n	n	7.57µM	13.5µM
COc1ccc(CN2CCN(C(=O)COc3ccccc3)CC2)c(OC)c1	x	x	x	n	x	x
CCCCn1c(=O)c(C(=O)NCc2ccc(Cl)cc2)c(O)c2ccccc21	n	n	u	n	x	x
Oc1ccc(Cl)c(Cl)c1	n	u	n	n	x	x
O=c1ccc2cc(O[C@H]3O[C@@H](CO)[C@@H](O)[C@@H](O)[C@@H]3O)c(O)cc2o1	x	x	x	n	x	x
O=C(O)C1C2CCC(O2)C1C(=O)Nc1ccc(F)c(F)c1 (stereo not given)	n	n	u	n	x	x
C=CCN1C(=O)NC(=O)/C(=C/c2ccoc2)C1=O	u	n	n	n	x	x
O=C(Cc1ccc(Cl)c(Cl)c1)NNC(=S)NCC1CCCO1 (stereo not given)	n	u	n	n	21µM	u
COC(=O)C1=C(c2ccc(C(C)=O)cc2)C[C@@H]2CC[C@H]1N2C(=O)NC1Cc2ccccc2C1	n	n	n	n	x	x
SMILES	USP2a block	Tb PFK inh-1	p53 reactivation	GLS inhibitor	Tb PFK KinaseGlo	Tb PFK inh-2
O=C(Nc1nc(-c2ccco2)c(-c2ccco2)s1)c1cnccn1	n	12µM	n	n	n	n
N#Cc1cc2c(nc1SCC(=O)Nc1ccc(F)c(Cl)c1)C1CCN2CC1	x	x	x	n	x	x
O=[N+]([O-])/C=C\c1ccc(N2CCCC2)c(F)c1	n	u	n	n	2.4µM	6µM
O=C(NCCS(=O)(=O)N1CCN(c2cccc(Cl)c2)CC1)c1ccc2c(c1)OCO2	n	u	n	n	21µM	u
O=C(O)c1cc(N2N=C(C(F)(F)F)/C(=C/C=C/c3ccco3)C2=O)ccc1Cl	10µM	16.9µM	n	8.91µM	4.78µM	5.36µM
[O]=[Cd]	x	x	x	n	x	x
NS(=O)(=O)c1ccc(-c2ccc(C=C3C(=O)NC(=O)NC3=O)o2)cc1	n	n	n	n	x	x
C[C@H](N)Cc1ccccc1	x	x	x	n	x	x
O=[N+]([O-])c1cc2c(cc1Br)CCN2	n	3.4µM	n	n	4.3µM	6µM
N#Cc1cccc(NC(=O)COC(=O)c2cccc(N3C(=O)c4ccccc4C3=O)c2)c1	n	u	n	n	u	u
Cc1cc(SCC(=O)NC(=O)NCc2ccco2)nc2c(C)cccc12	n	u	n	n	u	u
COc1ccc(NC(=O)C(=O)NNC(=O)c2cccs2)cc1	n	u	n	n	n	u
CCCCn1c(O)c(C(CC)=NCCN2CCOCC2)c(=O)[nH]c1=O	n	n	n	n	x	x
